Reference: PubChem BioAssay AID1159580 (chemical genetic matrix, 2015)
About 2,000 (36%) of roughly 5,500 compounds were called active. Not shown: some 18% with an inconclusive outcome. No stated cut-off is given here; in the data, active means normalized growth mostly below about 0.91 (no sharp cut-off); inconclusive means no clear call, values can overlap the other calls; inactive means mostly above about 0.92. This is one part of the list.

Assay: chemical genetic growth profiling, strain panel (AID 1159580);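 further: tested at 20 µM; growth read once vehicle control cultures reached saturation at 30 °C; 1 = growth at the plate median or of vehicle wells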
Conditions: growth OD

Measured: normalized growth

CNC(=O)O/N=C(\C)SC
inactive: S. cerevisiae deletion strains, locus YJR075W, strain HOC1, stronger effect = lower value 0.99 | S. cerevisiae deletion strains, locus YKL009W, strain mrt4, stronger effect = lower value 1.02 | S. cerevisiae deletion strains, locus YKL068W, stronger effect = lower value 0.986 | S. cerevisiae deletion strains, locus YKL085W, strain MDH1 (second series), stronger effect = lower value 0.985 | S. cerevisiae deletion strains, locus YKL085W, strain MDH1, stronger effect = lower value 0.985 | S. cerevisiae deletion strains, locus YKL160W, strain elf1, stronger effect = lower value 1 | S. cerevisiae deletion strains, locus YKL190W, strain CNB1, stronger effect = lower value 1 | S. cerevisiae deletion strains, locus YKR001C, strain vps1, stronger effect = lower value 0.999 | S. cerevisiae deletion strains, locus YKR026C, strain gcn3, stronger effect = lower value 0.999 | S. cerevisiae deletion strains, locus YKR091W, strain srl3, stronger effect = lower value 1 | S. cerevisiae deletion strains, locus YLL001W, strain dnm1, stronger effect = lower value 1 | S. cerevisiae deletion strains, locus YLL026W, stronger effect = lower value 1 | S. cerevisiae deletion strains, locus YLL041C, strain sdh2, stronger effect = lower value 0.999 | S. cerevisiae deletion strains, locus YLR027C, strain aat2, stronger effect = lower value 0.987 | S. cerevisiae deletion strains, locus YLR039C, strain RIC1, stronger effect = lower value 1.01 | S. cerevisiae deletion strains, locus YLR058C, strain SHM2, stronger effect = lower value 1.01 | S. cerevisiae deletion strains, locus YLR102C, strain apc9, stronger effect = lower value 0.99 | S. cerevisiae deletion strains, locus YLR113W, strain HOG1, stronger effect = lower value 1.01 | S. cerevisiae deletion strains, locus YLR221C, strain rsa3, stronger effect = lower value 1 | S. cerevisiae deletion strains, locus YLR258W, strain gsy2, stronger effect = lower value 0.994 | S. cerevisiae deletion strains, locus YLR262C, strain YPT6 (second series), stronger effect = lower value 1.03 | S. cerevisiae deletion strains, locus YLR262C, strain YPT6, stronger effect = lower value 1.05 | S. cerevisiae deletion strains, locus YLR268W, strain sec22, stronger effect = lower value 0.994 | S. cerevisiae deletion strains, locus YLR320W, strain mms22, stronger effect = lower value 0.995 | S. cerevisiae deletion strains, locus YLR330W, strain CHS5, stronger effect = lower value 1.01 | S. cerevisiae deletion strains, locus YLR342W, strain FKS1 (second series), stronger effect = lower value 1.02 | S. cerevisiae deletion strains, locus YLR342W, strain FKS1, stronger effect = lower value 0.997 | S. cerevisiae deletion strains, locus YLR357W, strain rsc2, stronger effect = lower value 0.983 | S. cerevisiae deletion strains, locus YLR370C, strain arc18, stronger effect = lower value 1 | S. cerevisiae deletion strains, locus YLR371W, strain rom2, stronger effect = lower value 0.98 | S. cerevisiae deletion strains, locus YLR384C, strain iki3, stronger effect = lower value 1 | S. cerevisiae deletion strains, locus YLR418C, strain cdc73, stronger effect = lower value 1.01 | S. cerevisiae deletion strains, locus YML016C, strain PPZ1, stronger effect = lower value 1.01 | S. cerevisiae deletion strains, locus YML032C, strain rad52, stronger effect = lower value 0.981 | S. cerevisiae deletion strains, locus YML120C, strain ndi1, stronger effect = lower value 1.01 | S. cerevisiae deletion strains, locus YML124C, strain tub3, stronger effect = lower value 0.978 | S. cerevisiae deletion strains, locus YMR058W, strain fet3, stronger effect = lower value 1 | S. cerevisiae deletion strains, locus YMR078C, strain ctf18, stronger effect = lower value 0.985 | S. cerevisiae deletion strains, locus YMR125W, strain sto1, stronger effect = lower value 0.999 | S. cerevisiae deletion strains, locus YMR129W, stronger effect = lower value 0.999 | S. cerevisiae deletion strains, locus YMR205C, strain PFK2, stronger effect = lower value 1.01 | S. cerevisiae deletion strains, locus YMR223W, strain ubp8, stronger effect = lower value 0.991 | S. cerevisiae deletion strains, locus YMR231W, strain pep5, stronger effect = lower value 0.982 | S. cerevisiae deletion strains, locus YMR263W, strain SAP30, stronger effect = lower value 1.02 | S. cerevisiae deletion strains, locus YMR307W, strain GAS1, stronger effect = lower value 1.02 | S. cerevisiae deletion strains, locus YNL067W, strain RPL9B, stronger effect = lower value 1.01 | S. cerevisiae deletion strains, locus YNL071W, strain lat1, stronger effect = lower value 1.01 | S. cerevisiae deletion strains, locus YNL128W, strain TEP1, stronger effect = lower value 1.01 | S. cerevisiae deletion strains, locus YNL153C, strain GIM3, stronger effect = lower value 0.996 | S. cerevisiae deletion strains, locus YNL183C, strain NPR1, stronger effect = lower value 0.997 | S. cerevisiae deletion strains, locus YNL209W, strain ssb2, stronger effect = lower value 0.996 | S. cerevisiae deletion strains, locus YNL233W, strain BNI4, stronger effect = lower value 1.03 | S. cerevisiae deletion strains, locus YNL248C, strain rpa49, stronger effect = lower value 1 | S. cerevisiae deletion strains, locus YNL250W, strain rad50, stronger effect = lower value 0.974 | S. cerevisiae deletion strains, locus YNL271C, strain bni1, stronger effect = lower value 0.991 | S. cerevisiae deletion strains, locus YNL298W, strain CLA4, stronger effect = lower value 0.988 | S. cerevisiae deletion strains, locus YNL307C, strain MCK1, stronger effect = lower value 0.981 | S. cerevisiae deletion strains, locus YNL322C, strain KRE1 (second series), stronger effect = lower value 0.995 | S. cerevisiae deletion strains, locus YNL322C, strain KRE1, stronger effect = lower value 1.01 | S. cerevisiae deletion strains, locus YNR049C, strain mso1, stronger effect = lower value 0.998 | S. cerevisiae deletion strains, locus YNR052C, strain pop2, stronger effect = lower value 0.988 | S. cerevisiae deletion strains, locus YOL006C, strain TOP1, stronger effect = lower value 1.07 | S. cerevisiae deletion strains, locus YOL012C, strain htz1 0.858 | S. cerevisiae deletion strains, locus YOL147C, strain pex11, stronger effect = lower value 0.976 | S. cerevisiae deletion strains, locus YOR001W, strain rrp6, stronger effect = lower value 0.989 | S. cerevisiae deletion strains, locus YOR061W, strain CKA2, stronger effect = lower value 1.01 | S. cerevisiae deletion strains, locus YOR069W, strain VPS5, stronger effect = lower value 1 | S. cerevisiae deletion strains, locus YOR070C, strain gyp1, stronger effect = lower value 0.995 | S. cerevisiae deletion strains, locus YOR080W, strain dia2, stronger effect = lower value 0.996 | S. cerevisiae deletion strains, locus YOR083W, strain WHI5, stronger effect = lower value 1 | S. cerevisiae deletion strains, locus YOR106W, strain vam3, stronger effect = lower value 1.01 | S. cerevisiae deletion strains, locus YOR136W, strain idh2, stronger effect = lower value 0.978 | S. cerevisiae deletion strains, locus YOR144C, strain elg1, stronger effect = lower value 0.977 | S. cerevisiae deletion strains, locus YOR184W, strain ser1, stronger effect = lower value 0.993 | S. cerevisiae deletion strains, locus YOR231W, strain MKK1, stronger effect = lower value 1.05 | S. cerevisiae deletion strains, locus YOR265W, strain rbl2, stronger effect = lower value 1.02 | S. cerevisiae deletion strains, locus YOR270C, strain vph1, stronger effect = lower value 1.02 | S. cerevisiae deletion strains, locus YOR290C, strain snf2, stronger effect = lower value 0.981 | S. cerevisiae deletion strains, locus YOR316C, strain cot1, stronger effect = lower value 0.983 | S. cerevisiae deletion strains, locus YPL051W, strain arl3, stronger effect = lower value 1.02 | S. cerevisiae deletion strains, locus YPL055C, strain LGE1, stronger effect = lower value 1.03 | S. cerevisiae deletion strains, locus YPL078C, strain atp4, stronger effect = lower value 0.997 | S. cerevisiae deletion strains, locus YPL106C, strain sse1, stronger effect = lower value 0.982 | S. cerevisiae deletion strains, locus YPL240C, strain hsp82, stronger effect = lower value 0.998 | S. cerevisiae deletion strains, locus YPL241C, strain CIN2, stronger effect = lower value 1 | S. cerevisiae deletion strains, locus YPL256C, strain CLN2, stronger effect = lower value 1.05 | S. cerevisiae deletion strains, locus YPR119W, strain clb2, stronger effect = lower value 0.985 | S. cerevisiae deletion strains, locus YPR141C, strain kar3, stronger effect = lower value 0.989 | S. cerevisiae deletion strains, locus YPR163C, strain tif3, stronger effect = lower value 0.976 | S. cerevisiae deletion strains, locus YPR167C, strain met16, stronger effect = lower value 0.986 | S. cerevisiae deletion strains, strain wtn01, stronger effect = lower value 0.997 | S. cerevisiae strains, strain wild type, stronger effect = lower value 1
